GALC G270D up – enhancers of human galactocerebrosidase G270D mutant activity in cells; P54803; 145M-Twi-hGALC-G270D cells (Twitcher mouse brain line with human GALC G270D), HMU-beta-Gal fluorescence, 48 h; Potency, µM (series often up to 57.5 µM), actives largely listed as activators; 45,000 compounds, 0.1% hits; note: potency is the fitted concentration of half-maximal effect; 0% is about no effect; nearly all actives have a fitted effect of over 65% in size
Target sequence (P54803 whole entry G286D): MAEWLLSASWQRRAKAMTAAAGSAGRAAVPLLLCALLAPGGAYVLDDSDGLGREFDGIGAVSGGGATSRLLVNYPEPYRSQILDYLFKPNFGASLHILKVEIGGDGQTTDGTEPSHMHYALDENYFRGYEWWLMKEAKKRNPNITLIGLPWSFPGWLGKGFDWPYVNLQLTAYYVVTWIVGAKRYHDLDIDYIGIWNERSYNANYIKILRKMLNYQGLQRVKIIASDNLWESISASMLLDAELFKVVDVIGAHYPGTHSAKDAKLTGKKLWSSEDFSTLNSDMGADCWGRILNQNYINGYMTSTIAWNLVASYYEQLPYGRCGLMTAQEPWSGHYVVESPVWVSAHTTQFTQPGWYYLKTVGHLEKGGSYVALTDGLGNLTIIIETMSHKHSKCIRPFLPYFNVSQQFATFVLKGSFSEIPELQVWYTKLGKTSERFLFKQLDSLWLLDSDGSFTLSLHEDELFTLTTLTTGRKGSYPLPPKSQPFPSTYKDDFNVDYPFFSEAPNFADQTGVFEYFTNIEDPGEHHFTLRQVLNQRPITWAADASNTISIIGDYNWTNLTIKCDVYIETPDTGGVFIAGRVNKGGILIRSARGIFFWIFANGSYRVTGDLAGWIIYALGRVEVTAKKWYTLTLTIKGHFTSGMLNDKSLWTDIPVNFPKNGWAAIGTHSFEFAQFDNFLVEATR
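Brain-derived Twitcher mouse 145M-Twi cells stably expressing human GALC-G270D or wild-type GALC, treated live, then residual GALC activity read by fluorescence of HMU-b-Gal substrate (0.1 mM final) in citrate-phosphate buffer pH 5.2 with sodium taurocholate. Signal increase indicates enhancement.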
GALK inhibitor – GALK (human) enzyme inhibition; P51570; recombinant GALK, Kinase-Glo ATP luminescence, 1 h; Potency, µM (top dose mostly 57.5 µM), for the others: at the highest dose activity, negative = inhibition, hits mostly inhibitors; 44,000 tested, under 10 active;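 note: plate controls were full GALK reaction for no effect and reaction lacking GALK for full effect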
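Luminescent ATP-depletion readout (Kinase-Glo Plus) after 1 h room-temperature incubation of human GALK (5 nM) with galactose 100 µM and ATP 35 µM, pH 8.0 HEPES/Mg2+ buffer; compounds tested in qHTS format.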
B2AR arrestin ag – beta-arrestin recruitment by human beta2-adrenergic receptor ligands; P07550; HTLA Tango cells, beta-arrestin recruitment, luciferase luminescence, 18 h; Potency, µM (titrated, usually from 46.1 µM), most hits filed as activators; 44,000 tested, under 10 active; AID 1347077;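 note: potency is the fitted concentration of half-maximal effect; 0% = DMSO and full agonism = EC100 isoproterenol or metaproterenol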
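Luminescence read-out: arrestin recruitment to recombinant beta2-AR releases tTA, inducing luciferase. Cells exposed 18 hr at 37 degrees C to up to 46 microM compound; %Activity from corrected signal, concentration-response curves classified by r2, magnitude and efficacy.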
NTMT1 inh – blocks human N-terminal methyltransferase 1 activity. Q9BV86. NTMT1 MTase-Glo SAH luminescence, purified enzyme. Potency, µM (doses to about 114 µM), without a hit: at the top dose activity change, negative = inhibition, most hits filed as inhibitors. 59,000 compounds, 2.5% hits;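 note: potency is the fitted concentration of half-maximal effect; plate controls were DMSO vehicle for no effect and no enzyme for full effect; nearly all actives have a fitted effect of over 65% in size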
GPR32 ag – activates human resolvin D1 receptor GPR32. 48,000 compounds, 2.5% hits. CHO-K1 GPR32 beta-arrestin PathHunter luminescence, 90 min; zero percent set by DMSO-only wells. O75388. activation, % at 76.9 µM. AID 1346428;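 active = activation of at least 60% and not above a set upper limit, about 1 call in 100 departs from these limits; inconclusive = activation of 40% to 60%, or above that upper limit; inactive = activation under 40%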; note: 0% is about no effect
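GPR32 activation in stably transfected CHO-K1 cells, detected as beta-arrestin recruitment by enzyme-fragment complementation. Compound exposure: 90 min, 37 °C.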
* = called active by the depositor; i = inactive; ? = inconclusive; / = not tested or not shown; ! = repeats disagree; [ ] = another dose, or the depositor's remark. Hits are enriched below; roughly 3.6% of the tested compounds scored in any of these assays. Unless noted, calls come from the whole dose curve; as a rule, active = well fitted curve in the direction sought with a large enough effect; inconclusive = small, poorly fitted or top-dose-only effect, or another doubt; inactive = no such curve, though single readings can be large; an effect the other way counts as inactive or inconclusive.

SMILES	GALC G270D up	GALK inhibitor	B2AR arrestin ag	NTMT1 inh	GPR32 ag
Cc1cc2ccccc2n1CCNC(=O)c1cccc(Br)c1	i	3%	i	-5%	25
Cc1ccc(NC(=O)Cn2c(=O)oc3cc(S(=O)(=O)N4CCCCC4)ccc32)c(C)c1	i	-2%	i	-1%	115*
Cc1cnc(-c2ccccc2C(C)C)nc1NC(C)c1ccc(-c2cccnc2)cc1 (stereo not given)	/	/	/	8%	/
N#C/C(=C\c1ccc(O)c(O)c1)C(=O)Nc1ccccc1	/	/	/	/	-27
N#Cc1cccc(Nc2ncc(-c3cccc4ccccc34)o2)c1	/	/	/	12%	/
O=C(CSc1nc(-c2ccc(F)cc2)nc2c1Cc1ccccc1O2)Nc1cccc(C(=O)O)c1	i	1%	i	6.3µM*	0
CC(=O)Nc1sc2c(c1-c1ccc(OC(F)(F)F)cc1)CCNC2	/	/	/	0%	/
Cc1ccc(CN2CCC(CNc3ncnc4onc(-c5ccc(F)cc5)c34)CC2)cc1	i	-2%	i	79µM*	32
COc1ccc(NC(=O)c2ccco2)cc1NC(=O)COc1ccccc1Cl	i	1%	i	3%	64*
COc1ccc(N2CCN(CCCNC(=O)c3c(C)nn(-c4ccc(F)cc4)c3-n3cccc3)CC2)cc1	i	1%	i	1%	63*
CCOC(=O)c1cnn(-c2ccc(C(=O)Nc3cc(OC)c(OC)c(OC)c3)cc2)c1N	i	-1%	i	89µM*	-3
Cc1cccc(N2CCN(C(=O)CCCn3c(=O)[nH]c4ccsc4c3=O)CC2)c1C	i	5%	i	1%	19
Cc1ccc(S(=O)(=O)Nc2cnccc2C(=O)Nc2ccccc2)cc1	/	/	/	7%	/
CCN(CCCNC(=O)CSc1cc(=O)n(CC)c2ccccc12)c1cccc(C)c1	i	-3%	i	?	75*
Cc1cc(C)cc(OCCSc2nc(-c3ccc(C(C)(C)C)cc3)nc3cc(=O)[nH]n23)c1	/	-4%	i	/	27
COc1ccc(CNC(=O)CC(C)CC2=NS(=O)(=O)c3ccccc3N2)cc1 (stereo not given)	i	1%	i	11%	5
Cc1cccc(C(=O)Nc2ccc(N3CC=C(c4ccccc4C)CC3)c(C(=O)O)c2)c1	i	0%	i	40µM*	10
COc1cccc(CN2C(=O)c3ccccc3NC2c2ccc(OC)c(COc3c(C)cc(NC(C)=O)cc3C)c2)c1 (stereo not given)	/	/	/	13%	/
NCCCC[C@H](NC(=O)[C@@H](NC(=O)[C@H](Cc1c[nH]c2ccccc12)NC(=O)[C@H](CCCCN)NC(=O)[C@H](CCCCN)NC(=O)[C@H](Cc1c[nH]c2ccccc12)NC(=O)[C@H](Cc1c[nH]c2ccccc12)NC(=O)[C@H](CCCCN)NC(=O)[C@@H](N)CCCCN)C(c1ccccc1)c1ccccc1)C(N)=O	/	/	/	22µM*	/
COc1ccc(OC)c(S(=O)(=O)N2CCC(n3c(C)nc4cccnc43)CC2)c1	/	1%	i	/	65*
CS(=O)(=O)N(CC(=O)Nc1ccc(Br)cc1)c1ccccc1Br	i	0%	i	7%	61*
CC(=O)c1c(C)cc2cccc(O)c2c1O[C@@H]1O[C@H](CO)[C@@H](O)[C@H](O)[C@H]1O	/	/	/	-6%[29.8 µM]	/
CCCN1CCC=C(c2cc(-c3ccc(C)cc3)no2)C1	/	/	/	-9%[57.5 µM]	/
CCc1ccccc1NC(=O)CCCN1C(=O)COc2ccc(C)cc21	i	-2%	i	-19%	-27
CC1CCN(c2nc3ccc(C(=O)NCCc4ccc(S(N)(=O)=O)cc4)cc3s2)CC1	i	-10%	i	89µM*	-8
SMILES	GALC G270D up	GALK inhibitor	B2AR arrestin ag	NTMT1 inh	GPR32 ag
COC(=O)N1CC2(CC2)C[C@H](C(=O)NO)[C@H]1C(=O)N1CCN(c2ccccc2)CC1	/	/	/	3%[57.5 µM]	/
Cc1cccc(C(=O)Nc2ccc3nc(SCCOc4ccccc4)sc3c2)c1	i	-2%	i	15%	14
Cc1ccc(Nc2cc(-c3ccccc3)nc(C)n2)cc1	i	-12%	i	6%	-6
CC1CCC2(C(=O)O)CCC3(C)C(=CCC4C5(C)C[C@@H](O)[C@@H](O)C(C)(CO)C5CCC43C)C2C1(C)O (stereo not given in full)	/	/	/	-8%[29.8 µM]	/
Cc1cccc(NC(=O)CSc2nc(-c3cccs3)nc3cc(=O)[nH]n23)c1	/	4%	i	/	-22
O=C(N/N=C/c1ccc(O)c(O)c1)c1cc2ccccc2cc1O	/	/	/	3%[12.6 µM]	/
C/C=C(\C)C(=O)OC1C[C@@]2(COC(C)=O)O[C@H]2/C=C\[C@@]2(C)O[C@@H]2[C@H]2OC(=O)C(COC(C)=O)=C12 (stereo not given in full)	/	/	/	-16%[29.8 µM]	/
O=C(Nc1ccccc1)N1CCN(Cc2ccc3ccccc3n2)CC1	/	/	/	5%[57.5 µM]	/
N[C@@H](Cc1ccc(O[S+](=O)([O-])c2cccc3cccnc23)cc1)C(=O)N1CCN(c2ccccc2)CC1	/	/	/	-13%	/
N=C(N)c1ccc2cc(OC(=O)c3ccc(N=C(N)N)cc3)ccc2c1	i	/	/	79µM*!	-32
Cc1ccc(-n2ncc3c(Nc4cccc(C)c4C)ncnc32)cc1	i	-6%	i	-3%	-15
CN(c1ccccc1)S(=O)(=O)c1nnc(NC(=O)c2ccccc2)s1	i	3%	i	33%	8
CN1CCN(CCCNc2ncc(Cl)c(-c3cc4c(C(=O)NC5CC5)cccc4s3)n2)CC1	/	/	/	79µM*	/
CC(C)OC(=O)C(C(=O)OC(C)C)=C1SC=CS1	i	/	/	?	73*
Cc1cccc(NC(=O)c2c(NC(=O)c3ccccc3)sc3c2CCCC3)c1	i	-4%	i	45µM*	-3
CNCc1ccc(-c2[nH]c3cc(F)cc4c3c2CCNC4=O)cc1	/	/	/	6.3µM*!	/
CC1=C(/C=C/C(C)=C/C=C/C(C)=C/C(=O)Nc2ccc(O)cc2)C(C)(C)CCC1	i	/	/	11%	84*!
Cc1ccc(OCCn2c(CCNC(=O)c3ccc[nH]3)nc3ccccc32)cc1	/	/	/	1%[57.5 µM]	/
O=C(c1cc(-c2cccc(Cl)c2)on1)N1CCCCC1	/	1%	i	/	66*
CC(C)(C)c1ccc(-c2nc(SCCCOc3ccccc3)n3[nH]c(=O)cc3n2)cc1	i	-3%	i	?	-20
CCOc1ccc(NC(=O)Cn2c(=O)oc3cc(S(=O)(=O)N4CCC(C)CC4)ccc32)cc1	i	-9%	i	4%	117*
CC1(C)CC2C3=CCC4C5(C)CCC(OC6OC(C(=O)O)C(O)C(O)C6OC6OC(CO)C(O)C(O)C6OC6OC(CO)C(O)C(O)C6O)C(C)(CO)C5CCC4(C)C3(C)CCC2(C)C(OC2OCC(O)C(OC3OC(CO)C(O)C(O)C3O)C2O)C1O (stereo not given)	/	/	/	1%[6.45 µM]	/
COCCCNC(=O)c1cnn(-c2ccccc2Cl)c1C1CCN(C(=O)OC(C)(C)C)CC1	i	3%	i	89µM*	-16
CCCCN(CCCC)CCCNC(=O)Cn1cc2c(n1)-c1c(oc(C(=O)N3CCCC3)c1C)CC2	i	0%	?	-12%	-21
COCCOc1ccc2c(c1)ncn2-c1ccc2cccc(N3CCC(N)CC3)c2n1	/	/	/	35µM*!	/
COc1ccc(OCC(=O)N(Cc2ccc(C)o2)C2CCS(=O)(=O)C2)cc1 (stereo not given)	i	0%	i	?	-23
